RORgamma inh – ROR gamma (mouse) transcription inhibition | actives 5.4% (n = 310,000) | Potency, µM (series often up to 53.6 µM), for inactives: at the highest dose activity change, negative = inhibition, actives largely listed as inhibitors | Drosophila S2 Gal4-RORgamma UAS-luciferase reporter, 20 h; also: potency is read from the fitted curve at half-maximal effect; nearly all actives have a fitted effect of over 60% in size
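A Gal4/UAS one-hybrid system in insect cells: metallothionein-promoter Gal4–ROR gamma fusion plus Photinus luciferase reporter. Copper sulfate 700 uM final, 20 hr ambient incubation, luminescent detection after 10 min with reagent.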
Six1-Eya2 inh – inhibitors of human Six1/Eya2 interaction; Q15475+O00167; activity change, % (concentration not given with the values); AlphaScreen GST-Six1/His-Eya2 binding, biochemical; active compounds read low; actives 0.56% (n = 360,000); in the data active = activity change below about -65%; inconclusive = mostly about -30% to -63%
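Homogeneous AlphaScreen proximity assay pairing GST-Six1 with His-tagged Eya2 (added as 5X mix: 250 nM and 500 nM) in 50 mM Tris pH 8.0, 300 mM NaCl, 1 mM TCEP. Glutathione donor and nickel acceptor beads; 1 h, 37 °C, dark.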
Gal4-VP16 FLuc – counter-screen for ROR gamma inhibitors: Gal4-VP16 reporter; Potency, µM (titrated, usually from 53.6 µM), without a hit: at the highest dose activity, negative = inhibition, most hits filed as inhibitors; AID 2546; Drosophila S2 Gal4-VP16 UAS-luciferase, luminescence, 20 h; actives 3.5% (n = 310,000);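 also: Gal4-VP16 expression switched on by copper sulfate through the metallothionein promoter; potency is read from the fitted curve at half-maximal effect; nearly all actives have a fitted effect of over 50% in size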
PKM2 activator – PKM2 (human) enzyme activation | P14618 | actives 0.34% (n = 260,000) | AID 1631 | purified PKM2, Kinase-Glo ATP luminescence, activation; response scale: 0% is enzyme alone, no compound | Potency, µM (titrated, usually from 57.5 µM), for the others: at the highest dose activation, hits mostly activators; also: potency is read from the fitted curve at half-maximal effect; nearly all actives have a fitted effect of over 55% in size
Target sequence (P14618 whole entry, looked up): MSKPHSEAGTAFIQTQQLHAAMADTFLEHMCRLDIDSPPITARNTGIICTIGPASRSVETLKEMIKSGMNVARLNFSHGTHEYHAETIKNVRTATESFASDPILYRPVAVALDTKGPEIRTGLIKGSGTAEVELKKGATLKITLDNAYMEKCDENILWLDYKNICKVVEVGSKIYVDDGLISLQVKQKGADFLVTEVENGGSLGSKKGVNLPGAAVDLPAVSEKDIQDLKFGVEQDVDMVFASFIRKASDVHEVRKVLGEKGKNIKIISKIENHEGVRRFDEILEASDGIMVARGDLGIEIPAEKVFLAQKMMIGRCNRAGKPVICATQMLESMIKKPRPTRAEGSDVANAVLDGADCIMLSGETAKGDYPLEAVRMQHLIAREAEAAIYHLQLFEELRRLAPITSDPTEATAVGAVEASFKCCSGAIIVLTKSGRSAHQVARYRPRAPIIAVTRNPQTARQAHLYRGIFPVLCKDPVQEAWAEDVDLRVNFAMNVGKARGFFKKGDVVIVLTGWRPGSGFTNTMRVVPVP
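ATP formation by purified human PK-M2, quantified via coupled luciferase luminescence after 1 h at room temperature with 0.1 mM ADP and 0.5 mM PEP final.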
CtBP-E1A blk – CtBP/E1A binding inhibition | AlphaScreen GST-E1A/His-CtBP binding, 1536-well; active compounds read low | activity change, % (concentration not given with the values) | actives 0.49% (n = 340,000); in the data active = activity change below about -65%; inconclusive = mostly about -30% to -63%
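GST-E1A and His-tagged CtBP (125 nM each as 5X stock) were preincubated with pin-transferred compound for 2 h at 37 °C in the dark, then glutathione donor and nickel acceptor beads were added for 1 h before AlphaScreen reading.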
Numbers without * were called inactive; ? = inconclusive; . = no result shown; [ ] = dose if it differs, or a comment. The list is not random: actives were taken first. Their share in the collection is about 5.6%. Unless noted, calls follow the shape of the dose curve; as a rule, active = well fitted curve in the direction sought with a large enough effect; inconclusive = small, poorly fitted or top-dose-only effect, or another doubt; inactive = no such curve, though single readings can be large; an effect the other way counts as inactive or inconclusive. % is scaled to controls: 0 for no effect and ±100 for the full control effect.

SMILES | RORgamma inh | Six1-Eya2 inh | Gal4-VP16 FLuc | PKM2 activator | CtBP-E1A blk
c1ccc(-c2nc(-n3ccnc3)nc(-n3ccnc3)n2)cc1 | ? | -17 | 5% | -6% | -10
N#Cc1nc(COc2ccccc2F)oc1NCCCn1ccnc1 | 31% | ? | 0% | 9% | -75*
CCOC(=O)[C@]12CCCC=C1N(CCc1ccc(OC)c(OC)c1)C(=O)[C@H](CC(=O)NCc1ccc(C)o1)C2 | . | -12 | . | . | -19
COC(=O)Cn1cnc2c(Cl)nc(F)nc21 | . | -22 | . | . | -21
Cc1cccc(N2Cc3ccc(Br)cc3C2)c1 | . | -11 | . | . | -1
O=C(N/N=C/c1ccncc1)c1nn(Cc2ccccc2)c(=O)c2ccccc12 | 4% | -11 | -8% | -2% | -12
O=C(Oc1cccc([N+](=O)[O-])c1)N1CCCCC1 | -14% | -8 | 4% | 11% | .
C/C(=N\Nc1c([N+](=O)[O-])c(C)nn1C)c1ccc(F)cc1F | -2% | 1 | -8% | 0% | 2
CCOc1ccc(CNC(=S)N/N=C/c2ccc(OC)c(OC)c2)cc1 | 11µM* | ? | 10µM* | 3% | 4
CCCOc1ccc(CN(CCC#N)C(=S)NC(=O)c2ccccc2)cc1 | 0.32µM* | -4 | 0.56µM* | -4% | 0
COc1ccc(-c2nnc(SCC(=O)Nc3cc(C)on3)o2)cc1 | 11µM* | -27 | ? | 22% | ?
CC1(C)CC(=O)C(C(C2=C(O)CC(C)(C)CC2=O)c2ccc(Br)s2)C(=O)C1 (stereo not drawn) | ? | 0 | 10µM* | ? | -11
O=C(Nc1nc2c(s1)CN(Cc1ccccc1)CC2)C1CCC1 | -5% | -15 | 11% | -2% | -16
O=C(Nc1ccccc1)OCCOc1ccc(Cl)cc1Cl | . | 36 | . | . | 42
CCOC(=O)c1ccc(N=c2sc(C(=O)OC)cc(=O)n2CCCN2CCOCC2)cc1 | ? | 2 | -21% | 18% | 4
Cc1ccccc1NC(=O)NC(C)(C)CC(C)(C)C | -4% | 6 | 2% | 5% | 6
CC(=NNC(=S)N1CCCCCC1)c1cccc2cccnc12 | . | ? | . | . | -90*
C(=N\Nc1ccccn1)/c1c[nH]c2ccccc12 | ? | -6 | ? | 7% | -8
CCCN1CCN(C(=O)c2ccc(S(=O)(=O)N(C)c3ccccc3OC)cc2)CC1 | . | -12 | . | . | -1
CC1CC2=C(NC(=S)NC2c2ccccc2F)/C(=C/c2ccccc2F)C1 (stereo not drawn) | 2.8µM* | -11 | 6.3µM* | 2% | -25
COc1ccc(NC(=O)CSc2nn3c(=O)c(C)nnc3s2)cc1 | -21% | -86* | 4% | -12% | -93*
CCC(=O)OCCNc1cc(Sc2nc3ccccc3s2)c2nonc2c1[N+](=O)[O-] | -37% | -5 | 4.5µM* | ? | 0
CCOC(=O)c1ccc(NC(=O)c2nc[nH]c2C(=O)NCCCCCNC(=O)OC(C)(C)C)cc1 | 11µM* | -2 | ? | -1% | 2
COc1ccc(NC(=O)CSC2CC(=O)N(c3ccc4c(c3)OCCO4)C2=O)cc1 (stereo not drawn) | ? | 1 | 5µM* | 17% | 3
O=C(Nc1nccs1)c1ccc2ccccc2n1 | 7.1µM* | -7 | ? | . | -10
SMILES | RORgamma inh | Six1-Eya2 inh | Gal4-VP16 FLuc | PKM2 activator | CtBP-E1A blk
CCOC(=O)c1cnc(SSc2ncc(C(=O)OCC)c(N)n2)nc1N | 10µM* | 15 | 11µM* | 2% | .
Cc1cc(C)n(S(=O)(=O)c2ccc3oc(=O)ccc3c2)n1 | 26% | -15 | -19% | . | -7
CC(=O)Nc1ccc(N2C(=O)CSC2c2ccccc2[N+](=O)[O-])cc1 (stereo not drawn) | -9% | -1 | -1% | 3% | 0
N=C1N(/N=C/c2ccccc2)C(=Nc2ccccc2)C(=S)N1c1ccccc1 | 4.5µM* | 1 | 5µM* | -10% | 2
CCn1ncc(/C=N\NC(=O)c2csc3ccccc23)c1C | 10µM* | -3 | ? | 0% | 1
CCCCCCCCCCCCCCCC(=O)OC[C@H](O)[C@H]1OC[C@@H](O)[C@@H]1O | -11% | . | -4% | . | .
Cc1nc2cc(NS(=O)(=O)c3c(C)c(C)cc(C)c3C)ccc2s1 | ? | -2 | 11µM* | -20% | -4
CCCn1c(N)c(C(=S)NC(=O)C2CC2)c(=O)n(C)c1=O | 3.5µM* | -6 | 4µM* | 5% | 0
Nc1nc2ncc(C(=O)c3cc(Cl)cc(Cl)c3O)cc2s1 | -3% | ? | 0% | -25% | -72*
COc1ccc(C2C(C#N)=C(C)NC(C)=C2C(=O)OC(C)C)c(OC)c1 (stereo not drawn) | 4% | -7 | 1% | 0% | 33
COc1ccc(OC)c(NC(=S)N2CCN(C/C=C/c3ccccc3)CC2)c1 | 2.8µM* | -21 | 1% | -2% | -14
COc1ccc2oc(=N)c(C(=O)Nc3cccc(C)c3C)cc2c1 | 3.2µM* | 12 | -28% | -7% | -2
COc1ccc(NC(=O)c2nc[nH]c2C(=O)N2CCN(C(=O)OC(C)(C)C)CC2)cc1 | ? | 2 | ? | -4% | 0
O=C1CN(C(=O)CSc2nnnn2C2CC2)c2ccccc2N1 | . | -8 | . | . | -11
O=C(NC(=S)NCCc1ccccn1)c1ccccc1 | 13µM* | 4 | -66% | 10% | -2
O=[N+]([O-])c1cc([N+](=O)[O-])c2nonc2c1Nc1ccc(O)cc1 | 11µM* | 4 | 13µM* | -12%[11.5 µM] | .
COc1cc(OC)cc(C(=O)O/N=C(\N)c2cccc(C)c2)c1 | -32% | 18 | ? | . | .
